RGS7-Gao reg: modulates binding of RGS7 to human Galphao. P09471. Multiplexed bead flow cytometry; actives lie on both sides. binding response (% of control), % at 10 µM. actives 0.35% (n = 220,000). AID 1439; in the data active means binding response below about 49% or above about 150%; inconclusive means no clear call, values can overlap the other calls; inactive means in between;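 further: fluorescent Galphao held in activated GDP-AlF4 state binding bead-coupled RGS7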
GSH fluor: GSH bead compound fluorescence profile; fluorescence (KMESF) at 10 µM; GSH beads flow cytometry, compound fluorescence 488/530 nm; stronger effect = higher value; actives 0.25% (n = 190,000); in the data active means fluorescence above about 89;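 further: glutathione beads carrying GST-tagged Bcl family fusion proteins plus one bare bead set; values are compound well signal with DMSO vehicle wells as background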
RGS4-Gao reg: human RGS4-Galphao interaction regulation. P09471. Multiplexed bead flow cytometry, RGS4-Galphao binding; actives lie on both sides. binding response (% of control), % at 10 µM. actives 0.33% (n = 220,000). AID 1415; in the data active means binding response below about 49% or above about 150%; inactive means in between;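 further: fluorescent Galphao activated with aluminum fluoride binding bead-coupled RGS4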
RGS16-Gao: modulates binding between human RGS16 and Galphao; actives 0.38% (n = 220,000); bead-based flow cytometry RGS16-Galphao binding, fluorescence; actives lie on both sides; O15492+P09471; binding response (% of control), % at 10 µM; call rule not given here;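 further: Galphao activated by GDP with aluminum fluoride before binding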
Target sequence (O15492 whole entry, looked up): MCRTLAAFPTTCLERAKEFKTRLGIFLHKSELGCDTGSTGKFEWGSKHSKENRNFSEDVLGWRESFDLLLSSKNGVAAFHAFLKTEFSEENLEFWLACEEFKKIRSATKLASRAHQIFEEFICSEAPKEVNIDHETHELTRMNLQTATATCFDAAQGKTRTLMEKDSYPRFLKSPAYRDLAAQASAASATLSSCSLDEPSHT
Target sequence (P09471 whole entry, looked up): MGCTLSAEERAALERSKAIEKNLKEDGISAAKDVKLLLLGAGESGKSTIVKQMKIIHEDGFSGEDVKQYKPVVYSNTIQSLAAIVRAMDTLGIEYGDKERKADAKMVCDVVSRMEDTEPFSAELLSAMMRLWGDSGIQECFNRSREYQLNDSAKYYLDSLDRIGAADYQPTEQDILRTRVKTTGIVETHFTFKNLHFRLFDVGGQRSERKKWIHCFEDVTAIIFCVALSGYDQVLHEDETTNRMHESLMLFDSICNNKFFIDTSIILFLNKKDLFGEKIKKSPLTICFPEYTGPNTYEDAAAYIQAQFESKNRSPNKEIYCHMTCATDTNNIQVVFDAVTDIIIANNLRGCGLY
RGS8-Gao reg: regulators of human RGS8-Galphao interaction; multiplexed bead flow cytometry, RGS8-Galphao binding; actives lie on both sides; response (percent of control binding), % at 10 µM; actives 0.34% (n = 220,000); in the data active means response below about 60% or above about 140%; inactive means in between;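 further: Galphao activated as the GDP aluminium fluoride complex binding bead-coupled RGS8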
Avidin fluor: compound fluoresces at 488/530 nm on avidin beads. fluorescence (KMESF) at 10 µM. compound fluorescence 488/530 nm, flow cytometry; stronger effect = higher value. actives 0.38% (n = 220,000); in the data active means fluorescence above about 47
Active calls of the source: *; ? = inconclusive; / = no result shown; [ ] = remark or other dose. Compounds with a hit are over-represented: about 1.2% of the library has one in this group of screens.

SMILES | RGS7-Gao reg | GSH fluor | RGS4-Gao reg | RGS16-Gao | RGS8-Gao reg | Avidin fluor
Cn1cnc2c(=O)[nH]cc([N+](=O)[O-])c21 | 118.1 | 8 | 111.8 | 115.4 | 106.2 | 62*
Fc1ccc(N2CCN(c3ccc4c(C(F)(F)F)cc(C(F)(F)F)nc4n3)CC2)cc1 | 133.1 | 15 | 117.5 | 121.1 | 100.3 | 92*
CCn1nnc(NC(=O)c2cccnc2Cl)n1 | 98.6 | 259* | 97.7 | 104.7 | 101.0 | 9
COc1cc(CN2CCN(c3cccc(C)c3C)CC2)cc(Br)c1O | 102.3 | 272* | 101.9 | 106.1 | 103.0 | 8
CCN(CC)S(=O)(=O)c1ccc(N2CCOCC2)c(NC(=O)C2CCCO2)c1 (stereo unspecified) | ? | / | 98.9 | 99.7 | 98.9 | 9
O=C(CN1CCOCC1)n1c2ccccc2c2ccccc21 | 99.7 | 256* | 97.8 | 96.3 | 99.3 | 8
Nc1nnc(Cc2cccc(Br)c2)s1 | ? | / | 106.3 | 106.8 | 107.9 | 10
CCOC(=O)C1=C(C)NC(SC)=NC1c1ccc(OC)cc1 (stereo unspecified) | 106.1 | 111* | 107.0 | 109.8 | 103.4 | 4
Cc1ccc(S(=O)(=O)N(C)C)cc1NC(=S)N1CCc2ccccc21 | 95.2 | 22 | 96.0 | 95.6 | 99.2 | 9
Cc1nc(SCC(=O)NCc2ccccc2)c2oc3ccccc3c2n1 | 105.2 | 24 | 102.5 | 99.6 | 101.8 | 50*
N#CCSc1ncnc2c1cnn2CCO | 101.4 | 23 | 101.8 | 96.2 | 97.4 | 14
COc1ccc(Cn2c(=O)[nH]c3cc(C(=O)NCc4ccc5c(c4)OCO5)ccc3c2=O)cc1 | 109.2 | 19 | 101.8 | 105.6 | 100.0 | 65*
COc1ccc(CCN2C(=O)c3ccccc3C2(O)c2ncc[nH]2)cc1OC (stereo unspecified) | 95.3 | 146* | 95.4 | 100.9 | 98.0 | 4
CCOC(=O)c1cc2sccc2n1CC(=O)C(C)(C)C | 90.7 | 13 | 96.3 | 105.8 | 101.8 | 12
CCCC(=O)Nc1ccc2nc(SCC(=O)Nc3nccs3)sc2c1 | 14.6* | 28 | 21.5* | 14.8* | 11.6* | 0
COc1ccccc1NC(=O)Nc1ccc(Br)cn1 | 107.0 | 266* | 106.3 | 110.1 | 102.6 | 6
C/C(=N/NC(=O)c1cccs1)c1cccc(NC(=O)C2CC2)c1 | 97.2 | 7 | 96.7 | 95.5 | 100.4 | /
CN(C)S(=O)(=O)c1ccc(NC(=O)CNc2cc(S(=O)(=O)N3CCCC3)ccc2OCC(F)(F)F)cc1 | 101.7 | 6 | 101.5 | 106.5 | 102.7 | 4
C(=N\c1nc2ccccc2n1CCN1CCCCC1)/c1ccc2c(c1)OCO2 | 96.7 | 24 | 100.2 | 99.9 | 104.9 | 11
CCC1(C)NC(=O)N(CC(=O)Nc2sc3c(c2C(N)=O)CCC3)C1=O (stereo unspecified) | 77.2 | 222* | 82.8 | 1.2 | 86.1 | 3
O=c1cc(-c2ccccc2F)oc2ccccc12 | 94.4 | 18 | 96.9 | 94.3 | 98.5 | 6
CCCCOCC(O)Cn1c(C)nc2ccccc21 (stereo unspecified) | 101.5 | 261* | 105.8 | 114.2 | 102.0 | 9
CCOCCCNC(=O)c1ccc2c(=O)n(Cc3ccc(OC)cc3)c(=O)[nH]c2c1 | 101.9 | 14 | 102.6 | 104.3 | 104.2 | 12
CCOc1ccc(NC(c2ccccn2)c2oc(CO)cc(=O)c2O)cc1 (stereo unspecified) | ? | 15 | 94.1 | 102.8 | 83.0 | 5
COC(=O)CSc1nnc(-c2ccco2)n1Cc1ccco1 | 127.1 | 27 | 106.8 | 119.4 | 104.2 | 72*
O=C(COC(=O)c1ccc(Cl)c(S(=O)(=O)N2CCN(c3ccc(F)cc3)CC2)c1)Nc1cccc(Cl)c1 | 102.3 | 13 | 103.5 | 122.4 | 108.1 | 3
N=c1c(C(=O)NCc2ccc(F)cc2)cc2c(=O)n3ccccc3nc2n1CC1CCCO1 (stereo unspecified) | 105.5 | 16 | 93.6 | 89.3 | 96.7 | 90*

Bioassay records: PubChem BioAssay, NMMLSC
